Measurements: PubChem BioAssay AID1159580 (chemical genetic matrix, 2015)
Hit rate of the full screen: of about 5,500 compounds, about 2,000 (36%) were called active. Not shown: some 18% with an inconclusive outcome. Cut-off read from the data, not from the text of the source: active = normalized growth mostly below about 0.91 (no sharp cut-off); inconclusive = no clear call, values can overlap the other calls; inactive = mostly above about 0.92. The list shows a part of the results.

Assay: chemical genetic growth profiling, strain panel (AID 1159580);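 note: tested at 20 µM; growth read once vehicle control cultures reached saturation at 30 °C; 1 = growth at the plate median or of vehicle wells; lower values mean less growth of the strain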
Conditions: growth OD

Measured: normalized growth

NC[C@H]1O[C@H](O[C@H]2[C@H](O)[C@@H](O[C@H]3O[C@H](CO)[C@@H](O)[C@H](N)[C@H]3O)[C@H](N)C[C@@H]2N)[C@H](N)C[C@@H]1O
inactive: S. cerevisiae deletion strains, locus YJR075W, strain HOC1, active compounds read low 1.01 | S. cerevisiae deletion strains, locus YKL009W, strain mrt4, active compounds read low 1.02 | S. cerevisiae deletion strains, locus YKL068W, active compounds read low 0.998 | S. cerevisiae deletion strains, locus YKL085W, strain MDH1 (second series), active compounds read low 1 | S. cerevisiae deletion strains, locus YKL085W, strain MDH1, active compounds read low 1 | S. cerevisiae deletion strains, locus YKL160W, strain elf1, active compounds read low 0.959 | S. cerevisiae deletion strains, locus YKL190W, strain CNB1, active compounds read low 0.994 | S. cerevisiae deletion strains, locus YKR001C, strain vps1, active compounds read low 0.968 | S. cerevisiae deletion strains, locus YKR026C, strain gcn3, active compounds read low 1.02 | S. cerevisiae deletion strains, locus YKR091W, strain srl3, active compounds read low 1.01 | S. cerevisiae deletion strains, locus YLL001W, strain dnm1, active compounds read low 0.987 | S. cerevisiae deletion strains, locus YLL026W, active compounds read low 1.01 | S. cerevisiae deletion strains, locus YLL041C, strain sdh2, active compounds read low 1.01 | S. cerevisiae deletion strains, locus YLR027C, strain aat2, active compounds read low 1 | S. cerevisiae deletion strains, locus YLR039C, strain RIC1, active compounds read low 1.01 | S. cerevisiae deletion strains, locus YLR058C, strain SHM2, active compounds read low 0.994 | S. cerevisiae deletion strains, locus YLR102C, strain apc9, active compounds read low 1.01 | S. cerevisiae deletion strains, locus YLR113W, strain HOG1, active compounds read low 0.978 | S. cerevisiae deletion strains, locus YLR221C, strain rsa3, active compounds read low 0.998 | S. cerevisiae deletion strains, locus YLR258W, strain gsy2, active compounds read low 1.01 | S. cerevisiae deletion strains, locus YLR262C, strain YPT6 (second series), active compounds read low 0.973 | S. cerevisiae deletion strains, locus YLR262C, strain YPT6, active compounds read low 1.05 | S. cerevisiae deletion strains, locus YLR268W, strain sec22, active compounds read low 1.04 | S. cerevisiae deletion strains, locus YLR320W, strain mms22, active compounds read low 1 | S. cerevisiae deletion strains, locus YLR330W, strain CHS5, active compounds read low 1.01 | S. cerevisiae deletion strains, locus YLR342W, strain FKS1 (second series), active compounds read low 1.02 | S. cerevisiae deletion strains, locus YLR342W, strain FKS1, active compounds read low 1.01 | S. cerevisiae deletion strains, locus YLR357W, strain rsc2, active compounds read low 0.991 | S. cerevisiae deletion strains, locus YLR370C, strain arc18, active compounds read low 1.03 | S. cerevisiae deletion strains, locus YLR371W, strain rom2, active compounds read low 1.02 | S. cerevisiae deletion strains, locus YLR384C, strain iki3, active compounds read low 1.02 | S. cerevisiae deletion strains, locus YLR418C, strain cdc73, active compounds read low 0.986 | S. cerevisiae deletion strains, locus YML016C, strain PPZ1, active compounds read low 0.996 | S. cerevisiae deletion strains, locus YML032C, strain rad52, active compounds read low 1.02 | S. cerevisiae deletion strains, locus YML120C, strain ndi1, active compounds read low 1.01 | S. cerevisiae deletion strains, locus YML124C, strain tub3, active compounds read low 1.01 | S. cerevisiae deletion strains, locus YMR058W, strain fet3, active compounds read low 1 | S. cerevisiae deletion strains, locus YMR078C, strain ctf18, active compounds read low 1.01 | S. cerevisiae deletion strains, locus YMR125W, strain sto1, active compounds read low 1.01 | S. cerevisiae deletion strains, locus YMR129W, active compounds read low 1.01 | S. cerevisiae deletion strains, locus YMR205C, strain PFK2, active compounds read low 0.965 | S. cerevisiae deletion strains, locus YMR223W, strain ubp8, active compounds read low 0.988 | S. cerevisiae deletion strains, locus YMR231W, strain pep5, active compounds read low 0.996 | S. cerevisiae deletion strains, locus YMR307W, strain GAS1, active compounds read low 1.01 | S. cerevisiae deletion strains, locus YNL067W, strain RPL9B, active compounds read low 0.99 | S. cerevisiae deletion strains, locus YNL071W, strain lat1, active compounds read low 1.01 | S. cerevisiae deletion strains, locus YNL128W, strain TEP1, active compounds read low 0.995 | S. cerevisiae deletion strains, locus YNL153C, strain GIM3, active compounds read low 0.994 | S. cerevisiae deletion strains, locus YNL183C, strain NPR1, active compounds read low 0.933 | S. cerevisiae deletion strains, locus YNL209W, strain ssb2, active compounds read low 1.01 | S. cerevisiae deletion strains, locus YNL233W, strain BNI4, active compounds read low 1.01 | S. cerevisiae deletion strains, locus YNL248C, strain rpa49, active compounds read low 0.956 | S. cerevisiae deletion strains, locus YNL250W, strain rad50, active compounds read low 1.01 | S. cerevisiae deletion strains, locus YNL271C, strain bni1, active compounds read low 1 | S. cerevisiae deletion strains, locus YNL298W, strain CLA4, active compounds read low 0.998 | S. cerevisiae deletion strains, locus YNL307C, strain MCK1, active compounds read low 1.01 | S. cerevisiae deletion strains, locus YNL322C, strain KRE1 (second series), active compounds read low 1 | S. cerevisiae deletion strains, locus YNL322C, strain KRE1, active compounds read low 1.01 | S. cerevisiae deletion strains, locus YNR049C, strain mso1, active compounds read low 1.02 | S. cerevisiae deletion strains, locus YNR052C, strain pop2, active compounds read low 1.01 | S. cerevisiae deletion strains, locus YOL006C, strain TOP1, active compounds read low 1.02 | S. cerevisiae deletion strains, locus YOL012C, strain htz1 1.38 | S. cerevisiae deletion strains, locus YOL147C, strain pex11, active compounds read low 1.01 | S. cerevisiae deletion strains, locus YOR001W, strain rrp6, active compounds read low 1.05 | S. cerevisiae deletion strains, locus YOR061W, strain CKA2, active compounds read low 1.01 | S. cerevisiae deletion strains, locus YOR069W, strain VPS5, active compounds read low 1.01 | S. cerevisiae deletion strains, locus YOR070C, strain gyp1, active compounds read low 1.02 | S. cerevisiae deletion strains, locus YOR080W, strain dia2, active compounds read low 1.01 | S. cerevisiae deletion strains, locus YOR083W, strain WHI5, active compounds read low 0.959 | S. cerevisiae deletion strains, locus YOR106W, strain vam3, active compounds read low 0.964 | S. cerevisiae deletion strains, locus YOR136W, strain idh2, active compounds read low 0.993 | S. cerevisiae deletion strains, locus YOR144C, strain elg1, active compounds read low 1.01 | S. cerevisiae deletion strains, locus YOR184W, strain ser1, active compounds read low 0.99 | S. cerevisiae deletion strains, locus YOR231W, strain MKK1, active compounds read low 0.971 | S. cerevisiae deletion strains, locus YOR265W, strain rbl2, active compounds read low 1.03 | S. cerevisiae deletion strains, locus YOR270C, strain vph1, active compounds read low 0.943 | S. cerevisiae deletion strains, locus YOR290C, strain snf2, active compounds read low 0.987 | S. cerevisiae deletion strains, locus YOR316C, strain cot1, active compounds read low 1.01 | S. cerevisiae deletion strains, locus YPL051W, strain arl3, active compounds read low 0.988 | S. cerevisiae deletion strains, locus YPL055C, strain LGE1, active compounds read low 0.974 | S. cerevisiae deletion strains, locus YPL078C, strain atp4, active compounds read low 0.959 | S. cerevisiae deletion strains, locus YPL106C, strain sse1, active compounds read low 1.03 | S. cerevisiae deletion strains, locus YPL240C, strain hsp82, active compounds read low 1.02 | S. cerevisiae deletion strains, locus YPL256C, strain CLN2, active compounds read low 0.968 | S. cerevisiae deletion strains, locus YPR119W, strain clb2, active compounds read low 1.01 | S. cerevisiae deletion strains, locus YPR141C, strain kar3, active compounds read low 1.01 | S. cerevisiae deletion strains, locus YPR163C, strain tif3, active compounds read low 1.02 | S. cerevisiae deletion strains, locus YPR167C, strain met16, active compounds read low 1.01 | S. cerevisiae deletion strains, strain wtn01, active compounds read low 1.01 | S. cerevisiae strains, strain wild type, active compounds read low 0.998
